Compounds without any hit were thinned out: in the full panel of roughly 79,000, 15% have a hit. Unmarked numbers belong to inactive results. Calls of active or inactive are those of the source. Rule as the data show it: active = growth inhibition above about 70%; inactive = the rest.
Experiments:
[1] = NCI Yeast Anticancer Drug Screen. Data for the rad50 strain (AID 155);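 also: 0% = growth of vehicle-only cultures of the same strain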; details: S. cerevisiae rad50 strain growth inhibition; at 50.0 µM; active compounds read high
In short: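 Yeast carrying a defined DNA repair defect were exposed to test compounds, and growth was compared with vehicle-treated controls to give percent inhibition.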

[2] = NCI Yeast Anticancer Drug Screen. Data for the mec2-1 strain (AID 157); details: S. cerevisiae mec2-1 strain, at 50.0 µM, active compounds read high
In short: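 Vehicle-treated cultures served as reference for growth inhibition of compound-exposed mec2-1 yeast.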

[3] = NCI Yeast Anticancer Drug Screen. Data for the sgs1 mgt1 strain (AID 161);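 also: 0% = growth of cultures given vehicle only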; details: S. cerevisiae sgs1 mgt1 strain, at 50.0 µM, active compounds read high
In short: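 Genetically altered yeast, compound exposure, growth inhibition relative to vehicle.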

[4] = NCI Yeast Anticancer Drug Screen. Data for the cln2 rad14 strain (AID 165);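 also: 0% = growth equal to vehicle treated cultures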; details: S. cerevisiae cln2 rad14 strain, at 50.0 µM, active compounds read high
In short: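 Each compound was tested on cln2 rad14 yeast. Inhibition of growth was calculated against vehicle-exposed controls.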

[5] = NCI Yeast Anticancer Drug Screen. Data for the bub3 strain (AID 167); details: S. cerevisiae bub3 mutant strain, at 50.0 µM, active compounds read high
In short: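 Compounds were applied to a genetically altered yeast strain carrying a cell-cycle control defect. Growth inhibition was scored against vehicle-treated controls.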

[6] = NCI Yeast Anticancer Drug Screen. Data for the mlh1 rad18 strain (AID 175); details: S. cerevisiae mlh1 rad18 strain growth inhibition; at 50.0 µM; active compounds read high
In short: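 Vehicle-treated cultures served as the reference for growth inhibition in a yeast strain carrying DNA damage repair alterations exposed to each compound.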

Compound | growth inhibition [1] | growth inhibition [2] | growth inhibition [3] | growth inhibition [4] | growth inhibition [5] | growth inhibition [6]
O=[N+]([O-])c1ccc(Sc2c3ccccc3nc3cc(Cl)ccc23)cc1 | -32.2% | -18.3% | -18.5% | 9.3% | -20.3% | -28.9%
O=C1CCCCCCCCCCC1 | -8.1% | -62.7% | -17.6% | 15.2% | -17.1% | 3.1%
CC1OCOC(CO)C(O)C1O (stereo unspecified) | -18.5% | 1.55% | 17.5% | -32% | -3% | -5.8%
CCCc1cc(=O)n(CCCc2ccccc2)c(=O)n1CCCc1ccccc1 | 10.3% | -8.7% | -8.95% | -36.1% | -3.65% | 16%
CC(=O)NNc1nc(C)c(C(=O)NNC(=O)C(=O)Nc2c(C)cccc2C(C)(C)C)s1 | 26.6% | 20.2% | 13.2% | 32.5% | 24.9% | 20.9%
C/C=C/C(=O)Oc1ccccc1/C=C/C(=O)CCCCCC | 15.2% | 11.1% | 23.6% | 8.25% | 10.9% | 10.9%
C/C(=N/NC(=O)c1ccccc1)C(=O)c1ccccc1 | -4.4% | -12.2% | -2.65% | -1.2% | 6% | -0.15%
CC(C)CCC[C@@H](C)[C@H]1CC[C@H]2[C@@H]3CC[C@H]4C[C@H](N[C@@H]5CC[C@@]6(C)[C@@H](CC[C@@H]7[C@@H]6CC[C@]6(C)[C@@H]([C@H](C)CCCC(C)C)CC[C@@H]76)C5)CC[C@]4(C)[C@H]3CC[C@]12C | 55.1% | 19.2% | 46.8% | -2.8% | 15.3% | 36.7%
Cc1ccccc1NC(=O)NC(Oc1ccccc1)(C(F)(F)F)C(F)(F)F | -6.95% | -21.8% | -50.9% | 15.6% | -32.8% | -29.1%
Nc1ccn(C2OC(CO)C(O)C2Br)c(=O)n1 (stereo unspecified) | 3.9% | 8.75% | 14.2% | -12% | -10.1% | 14.1%
C=C(C)CN(CC(=C)C)C(C)=O | 5.7% | -17.7% | -15.4% | -6.15% | -16.3% | -5.85%
N/C(=N\O)c1c(Br)n(C2OC(CO)C(O)C2O)c2ncnc(N)c12 (stereo unspecified) | 12.1% | 11.7% | 4.7% | 10.8% | -2.05% | 1.75%
Cc1c(CN2CCOCC2)c(CN2CCOCC2)c(C)n1-c1ccc(Cl)cn1 | -31.1% | 7.9% | -23.1% | -6.85% | -15.7% | 7.55%
C=CCSc1ncnc2c1c(Br)cn2C1OC(CO)C(O)C1O (stereo unspecified) | 96.3% (active) | 97.5% (active) | 97.1% (active) | 97.5% (active) | 96.9% (active) | 98.3% (active)
CC(=O)Nc1ccc(S(=O)(=O)NC(=O)NC(C)C)cc1 | -4.2% | -26.4% | -2.4% | 20% | 3% | 14.3%
COc1ccc(/C=C2/SC(=S)NC2=O)cc1S(=O)(=O)O | 2.25% | -6.15% | 8.65% | -10.8% | 9.95% | -1.15%
CC(C)C(/C=C/c1ccc(Br)cc1)=N\NC(N)=O | -14.1% | -29.2% | -40.8% | -13.9% | -18.1% | -18.9%
O=C1CCCC(CCc2ccccc2)O1 (stereo unspecified) | 5.45% | -4.05% | 1.3% | -8% | -37.1% | -7.9%
Nc1ccc([N+](=O)[O-])c(F)c1 | -6.05% | -6.8% | -3.25% | -11.8% | 10.1% | 9.15%
COC(=O)c1cc2c(cc1N=Cc1ccccc1Cl)OCO2 | 0.45% | 4.3% | 12.1% | -1.65% | -0.85% | 6.35%
Cc1ccc(CC(=O)N(C)C)c([N+](=O)[O-])c1 | -9.5% | -7.15% | -1% | 0.95% | -8.45% | -25.1%

Compound | growth inhibition [1] | growth inhibition [2] | growth inhibition [3] | growth inhibition [4] | growth inhibition [5] | growth inhibition [6]
CC(=O)OC1OC(c2ccoc2)C[C@@]12C1CCC3O[C@]3(C)[C@]1(C)C[C@H](OC(C)=O)[C@H]2C (stereo partly specified) | -0.5% | -14.5% | -41.5% | -13.6% | -32.1% | -13.2%
N#Cc1nc(-c2cc([N+](=O)[O-])cc([N+](=O)[O-])c2)oc1N | -14.6% | -10.6% | -4.7% | 1.8% | 0.05% | -8.6%
COc1cc2c(cc1C1=NC(C)(C)CO1)OCO2 | -7.35% | -18.7% | -28.9% | -0.6% | -24.1% | -49.2%
CC(C)CN(CC(=O)Nc1cccc(Cl)c1)CC(C)C | -4.35% | 11.9% | 4.15% | -17.9% | 5.25% | 2.1%
CCSc1[nH]c2nc[nH]c(=O)c2c1C#N | -8.1% | 21.2% | -32.5% | -17.8% | 0.45% | -8.4%
C1=CC(=P(c2ccccc2)(c2ccccc2)c2ccccc2)C=C1 | 20.4% | 25.1% | 10.4% | 38.8% | 4.3% | 34%
O=C1C=CC(CCCCCn2ccc(=O)[nH]c2=O)C(=O)N1 (stereo unspecified) | -8.25% | 3.15% | 14.7% | 13.8% | -6.6% | -0.25%
CC1=C(C)CC2C(=O)C=CC(=O)C2C1 (stereo unspecified) | 8.9% | 1.4% | -10.7% | 4.65% | 2.25% | -6.9%
CCO/C=C1/N=C(c2ccc3ccccc3c2)OC1=O | 35.9% | 9.8% | 13.3% | -23.7% | -32.2% | 14%
Cc1cccc[n+]1CC(=O)c1ccc(Cl)cc1 | -8.05% | 3.25% | 1.05% | -44.8% | -4% | 3.65%
Cc1c(C(=O)CC(=O)C(=O)Nc2ccccc2C(F)(F)F)[n+](=O)c2ccccc2n1[O-] | 5.4% | 8.05% | -9.4% | 16.9% | 3.55% | -6.45%
S=C1SC(=Nc2ccccc2)C(=Nc2ccccc2)N1c1ccccc1 | -21.1% | -15.9% | 6.7% | -37.1% | -19.5% | -20.6%
CC1=C(C)C(=O)c2c(OC(=O)c3ccccc3)ccc(OC(=O)c3ccccc3)c2C1=O | -18.8% | 7.7% | 19.3% | -18.7% | -1.2% | -13.8%
CC1(Nc2ccccc2)OC(=O)c2ccccc21 (stereo unspecified) | -14.2% | -13.7% | -15.4% | -8.85% | -7.4% | -0.85%
O=S(=O)(O)SCCNCCCCc1ccccc1 | -11.2% | -3% | 2.3% | -5.35% | -6.4% | -22.8%
COc1ccc(CCC2(C)OCCCO2)cc1 | 9.75% | -0.65% | -0.85% | -6.75% | -5.8% | 17.4%
CCOC(=O)c1c(O)csc1C | -7.75% | -6.35% | -7.45% | -14.2% | -6.05% | -8.15%
O=C(/C=C/c1ccccc1Cl)c1ccc(Cl)c(Cl)c1 | 28.7% | 0.2% | 2.1% | 12% | 15.4% | 29.4%
CCN1C(=O)/C(=C\c2ccccc2)N=C1C | 2.45% | -7.35% | 5.55% | -58% | -12.8% | -42%
C/C(=N\N=C(\Cc1ccccc1)c1ccccc1)c1ccccc1 | 1.7% | 3.95% | -11.6% | -25.2% | -1.65% | 2.8%
